Screening data (PubChem)
NPC1 prom act: activators of NPC1 promoter | Huh7 NPC1 promoter luciferase reporter, 24 h | Potency, µM (highest dose often 9.22 µM), for inactives: top-dose activation, most hits filed as activators | hit rate 2.4% among 320,000 | AID 485313; also: % of control where 0% means no effect; nearly all actives have a fitted effect of over 60% in size
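Huh7 reporter cells (NPC1 promoter driving luciferase) are dosed with compound for 24 h at 37 °C, 5% CO2; luciferase detection reagent is then added and luminescence measured after 10 min at ambient temperature.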
ELG1 DNA repair: blocks ELG1-dependent DNA repair in HEK293T cells | HEK293T ELG1-luciferase reporter, luminescence, 16 h; DNA damage induced by 5-fluorouridine | Potency, µM (top dose mostly 46.1 µM), inactives show top-dose activity change, negative = inhibition, actives largely listed as inhibitors | hit rate 2.3% among 330,000; also: % is scaled to controls: 0 for no effect and ±100 for the full control effect; nearly all actives have a fitted effect of over 55% in size
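5-Fluorouridine DNA damage + compound/DMSO, 2,000 cells/well, 16 h, 37 °C/5% CO2. ONE-Glo, 30 min RT, luminescence. Readout = decrease in reporter signal.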
ELG1 genotoxic: inducers of genotoxicity in HEK293T ELG1-luciferase cells. HEK293T ELG1-luciferase reporter, luminescence, 16 h. Potency, µM (highest dose often 46 µM), inactives show at the highest dose activity change, positive = activation, usual class: activators. hit rate 1.3% among 330,000; also: % of control where 0% means no effect; nearly all actives have a fitted effect of over 60% in size
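16 hr compound incubation (37 °C, 5% CO2) of HEK293T cells carrying luciferase-tagged ELG1; luciferase then measured by ONE-Glo luminescence after 30 min at RT.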
FLuc modulator: inhibits or activates purified firefly luciferase, miR-21 counter-screen. purified FLuc, Km substrates, luminescence inhibition. Potency, µM (top dose mostly 57.5 µM), without a hit: at the highest dose activity change, negative = inhibition, actives largely listed as inhibitors. hit rate 6.9% among 360,000;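 also: plate controls were vehicle for no effect and reference inhibitor for full effect; nearly all actives have a fitted effect of over 55% in size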
Target sequence (P08659 whole entry, looked up): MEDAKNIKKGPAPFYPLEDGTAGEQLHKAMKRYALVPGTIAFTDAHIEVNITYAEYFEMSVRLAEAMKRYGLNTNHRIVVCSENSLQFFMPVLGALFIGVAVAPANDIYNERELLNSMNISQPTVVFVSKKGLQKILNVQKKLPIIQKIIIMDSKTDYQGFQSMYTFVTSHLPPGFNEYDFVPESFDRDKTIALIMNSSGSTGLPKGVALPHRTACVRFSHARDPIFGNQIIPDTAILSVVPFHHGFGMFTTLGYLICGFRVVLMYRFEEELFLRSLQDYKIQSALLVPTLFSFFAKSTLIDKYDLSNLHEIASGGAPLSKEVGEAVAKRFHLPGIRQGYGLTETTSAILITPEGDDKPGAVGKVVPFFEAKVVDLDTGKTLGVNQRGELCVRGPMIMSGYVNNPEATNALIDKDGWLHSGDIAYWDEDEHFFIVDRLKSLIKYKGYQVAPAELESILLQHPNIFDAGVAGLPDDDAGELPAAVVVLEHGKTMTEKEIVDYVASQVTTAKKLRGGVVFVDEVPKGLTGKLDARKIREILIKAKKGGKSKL
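Biochemical qHTS of compounds, final roughly 60 µM downward over six points, against 10 nM purified firefly luciferase using Km concentrations of substrates (10 uM D-luciferin, 10 uM ATP) in Tris acetate pH 7.5 buffer; luminescence output.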
Rab9 promoter act: Rab9 promoter activation | Huh7 Rab9 promoter-luciferase reporter, luminescence, 24 h | Potency, µM (top dose mostly 9.22 µM), without a hit: top-dose activation, negative = inhibition, hits mostly activators | hit rate 2.8% among 320,000 | AID 485297; also: % of control where 0% means no effect; nearly all actives have a fitted effect of over 60% in size
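Huh7 cells stably carrying Rab9 promoter–luciferase reporter, plated 1500 cells/well, compound added after 2 h and incubated 24 h at 37 °C; luciferase luminescence then read after 10 min with detection reagent.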
SMN2 splice enh: enhancers of SMN2 splice variant expression | HEK293 SMN2-luciferase splicing reporter, luminescence, 30-36 h | Potency, µM (series often up to 46.1 µM), for inactives: at the top dose activity change, positive = activation, usual class: activators | hit rate 2.8% among 210,000 | AID 1458; also: % of control where 0% means no effect; nearly all actives have a fitted effect of over 55% in size
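qHTS luciferase splicing reporter: luminescence rises when SMN2 exon 7 is included in transfected HEK293 cells. Compound exposure lasted 30-36 h at 37C, with 4.5 mM final sodium butyrate as control, followed by a ONE-Glo read.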
* hit, by the source's call; ? = inconclusive; nt = no result shown; [ ] = remark or other dose. In the library only some 9.2% were active in any assay of this set; here they are far more common. Calls follow the shape of the dose curve; as a rule, active = well fitted curve in the direction sought with a large enough effect; inconclusive = small, poorly fitted or top-dose-only effect, or another doubt; inactive = no such curve, though single readings can be large; an effect the other way counts as inactive or inconclusive. Potency is read from the fitted curve at half-maximal effect.

SMILES	NPC1 prom act	ELG1 DNA repair	ELG1 genotoxic	FLuc modulator	Rab9 promoter act	SMN2 splice enh
Cc1cc2cc3c(cc2nc1SCc1ccccn1)OCCO3	-4.4%	?	9.6%	?	?	-11.5%[1.84 µM]
COc1ccccc1CNC(=O)C(=O)c1cn(CC(=O)N2CCCC2)c2ccccc12	16.7%	11.7%	2.6%	?	6.5%	nt
O=C(/C=C/c1ccc(O)c(O)c1)NC(=O)c1ccccc1O	?	?	?	9.53µM*	11.2%	31.6µM*
CCN(C(=O)c1noc2c1COc1ccc(C)cc1-2)c1cccc(C)c1	nt	nt	nt	-6.2%	nt	nt
S=C(N=Nc1ccccc1)NNc1ccccc1	-2.0%	?	14.8%	19µM*	-1.0%	?
Nn1c(SCC(=O)NCC2CCCO2)nnc1-c1ccc(OC(F)F)cc1 (stereo not given)	3.6%	?	0.6%	0.6%	0.7%	nt
CCN(CC)c1ccc(/C=N/Nc2nc3ccccc3[nH]2)c(O)c1	-30.0%	?	?	7.57µM*	-28.0%	-72.9%
COc1cc(Cl)ccc1OCc1cc(C(=O)N2C[C@]3(C)C[C@H]2CC(C)(C)C3)no1	?	?	?	19µM*	1.78µM*	nt
COc1ccc(-c2ccc(SCC(=O)NC3CCCC3)nn2)cc1OC	10.8%	?	17.6%	15.1µM*	2.6%	nt
Cc1cccc(N2CCN(C(=O)Cc3ccc(-n4c(=O)[nH]c5ccsc5c4=O)cc3)CC2)c1C	-0.2%	18.4µM*	-9.0%	-8.2%	-0.6%	-19.8%
O=c1sc2ccccc2n1COc1ccc(Cl)cc1	27.5%	?	?	19µM*	?	-20.7%
COc1ccc(-c2nc3ccc(C)cc3c(=O)o2)cc1OC	2.1%	0.2%	-2.1%	3.38µM*	0.1%	nt
O=S(=O)(c1ccccc1F)N1CCN(c2nc(-c3cccnc3)nc3ccccc23)CC1	-7.1%	18.3µM*	-5.5%	5.0%	-5.0%	nt
Cc1ccc(O)c(-c2cc(-c3cccc(Br)c3)n[nH]2)c1	?	?	23.1µM*	12µM*	4.47µM*	nt
Fc1ccc([C@H]2CCNCC2COc2ccc3c(c2)OCO3)cc1 (stereo not given in full)	nt	nt	nt	nt	nt	0.8%
O=C(CSc1n[nH]c(-c2ccncc2)n1)Nc1ccccc1Cl	-3.2%	0.0%	-0.9%	1.3%	-1.8%	nt
O=c1oc(-c2cccs2)nc2ccc(Br)cc12	1.7%	?	5.3%	?	-0.8%	-3.6%
COc1ccc(C(=O)Nc2ccc(N3CCN(C)CC3)cc2)cc1	?	?	?	19µM*	?	nt
CC(C)(C)c1ccc(NC(=O)CN2C(=O)NC(C)(C3CC3)C2=O)cc1 (stereo not given)	-2.7%	6.0%	2.5%	nt	-3.2%	nt
COC(=O)c1cc(Nc2nc3ccccc3nc2NS(=O)(=O)c2ccc(C)cc2)ccc1Cl	nt	nt	nt	19µM*	nt	-1.8%
Cc1cccc(/C(N)=N/OC(=O)c2ccc(F)cc2)c1	1µM*	?	?	0.269µM*	1.58µM*	?
COc1ccc(/C=N/NC(=O)c2cccc(NC(C)=O)c2)c(OC)c1	1.2%	4.4%	-0.1%	-17.1%	3.2%	-5.7%
COc1cccc(C(=O)Nc2ccc3c(c2)CCCN3C(=O)c2cccs2)c1OC	4.7%	?	-5.0%	9.53µM*	14.2%	nt
Nc1nnc(SCC(=O)c2cccc([N+](=O)[O-])c2)s1	0.2%	2.6%	-9.1%	4.3%	1.1%	-57.5%
COc1ccc(C2C=C(c3ccccc3)Nc3nc(NS(=O)(=O)c4ccccc4)nn32)cc1 (stereo not given)	nt	nt	nt	-14.0%	nt	nt
SMILES	NPC1 prom act	ELG1 DNA repair	ELG1 genotoxic	FLuc modulator	Rab9 promoter act	SMN2 splice enh
CCOC(=O)c1c(CN2CCOCC2)oc2ccc(OC(C)=O)cc12	-1.9%	-13.6%	-0.7%	0.1%	-4.1%	nt
O=C(O)COc1ccccc1/C=N/NC(=O)c1cc(-c2ccc(Cl)cc2)nc2ccccc12	-0.6%	8.5%	-0.3%	0.953µM*	-1.5%	nt
CCOC(=O)Cc1c(C)nc2c(-c3ccccc3)c(C)nn2c1C	-2.0%	-17.8%	-0.2%	21.3µM*	0.4%	-10.6%
Cc1cc(C)c2cc3c(N)c(C(=O)N4CCc5ccccc5C4)sc3nc2c1	10.1%	-3.9%	-0.9%	0.2%	-0.7%	12.1%
COc1cccc(/C=N/Nc2snc(SC)c2C#N)c1	?	?	2.0%	4.78µM*	25.0%	-27.9%
CCOc1ccc(CN(C(=O)c2cc3ccccc3oc2=O)C2CCS(=O)(=O)C2)cc1 (stereo not given)	?	?	?	12µM*	3.16µM*	nt
C/C(CC(=O)Nc1ccc(Cl)c(C(F)(F)F)c1)=N\NC(=O)c1cccc(O)c1	-1.8%	-8.8%	-3.2%	-11.9%	0.3%	12.6%
O=C(N/N=C/c1ccc2ccccc2c1)c1ccc(COc2ccc3c(c2)CCC3)o1	?	?	?	2.69µM*	?	?
CCOc1ccc(NC(=O)Cn2c(=O)n(CC(=O)NCCc3ccccc3)c(=O)c3sccc32)cc1	nt	nt	nt	-3.1%	nt	-4.9%
Cc1ccc(SCC(=O)Nc2ccc(C(=O)Nc3ccc(O)cc3)cc2)cc1	0.8%	?	?	?	-1.6%	17.4%
Cc1ncc(CO)c(/C=N/N=C/c2ccccc2O)c1O	0.6%	?	?	2.39µM*	-3.2%	22.9%
O=C(NC(=S)Nc1ccc2c(c1)OCCO2)c1ccco1	?	?	?	1.69µM*	1µM*	nt
Cc1ccn2cc(-c3ccc(C)c(NS(=O)(=O)c4ccc(Cl)cc4)c3)nc2c1	nt	nt	nt	10.7µM*	nt	-31.5%
Cc1nn(-c2ccc(N3CCCC3)nn2)c(C)c1CCC(=O)N1CCN(c2ccc(F)cc2)CC1	nt	nt	nt	0.4%	nt	nt
Cc1ccc(C(=O)CSc2nnc(C)s2)cc1	2.24µM*	?	?	13.5µM*	2.24µM*	?
Cc1c(Cl)cccc1NC(=O)CCS(=O)(=O)c1cccc2nsnc12	nt	nt	nt	2.6%	nt	-3.0%
CCN1CCCC1CNCC(O)COc1ccc(C(C)(C)C)cc1C (stereo not given)	-2.2%	-2.8%	-0.5%	7.3%	-9.7%	-7.9%
COc1cc(/C=N/N(C)C)cc(Br)c1O	-4.5%	9.4%	-2.2%	-0.6%	-7.1%	nt
O=C(Nc1ccc2oc(-c3cccnc3)nc2c1)c1ccccc1F	nt	nt	nt	?	nt	5.2%
COC(=O)/C=C1\NCCNC1=O	-2.0%	1.8%	1.6%	-1.5%	1.0%	nt
Cc1ccc(C(=O)CNc2ccc(Br)cc2)cc1	20.3%	?	13.1%	-19.4%	14.5%	4.7%
CC(C)(C)c1ccc(C(=O)NCCCNC(=O)c2ccccn2)cc1	-4.8%	14.6%	1.4%	16.9µM*	-3.4%	nt
Cc1cc(C(=O)Nc2cccc3c2O[C@H](CN(C)CC2CC2)[C@@H](C)CN([C@H](C)CO)C3=O)n(C)n1	nt	20.0%	0.8%	nt	nt	nt
CCN(CC)CCn1c2ccccc2c2nc3ccc([N+](=O)[O-])cc3cc21	-6.2%	?	23.1µM*	?	-1.4%	nt
